# Inconclusive results are not listed. Values without a mark were called inactive.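 The calls were made as follows: active = every repeat run fits a falling-signal curve with half-maximal potency within ten times top tested dose; inconclusive = runs disagree, or flat moderate drop, or poor fit; inactive = every run inactive, including signal moving upward.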
# Assay: ADP-Glo luciferase signal interference – biochemical, luminescence, cherry-picked samples, set 2, artefact control for CDK5 inhibitor project, dose response (AID 504546);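 also: 0% = DMSO wells and -100% = wells lacking ADP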
# Conditions: ADP-Glo detection reagent counter screen, 5 uM ADP; series mostly up to 30 µM; activity change, negative = inhibition: at the top concentration
row,SMILES,"activity change, negative = inhibition [%]"
1,O=C1NCCCc2c1oc1ccc(O)cc21,16.1
2,O=C(NNC(=O)c1ccco1)c1ccccc1,4.63
3,COc1cccc(C(=O)N2CCN(c3ccccn3)CC2)c1,15.6
4,C=CC(=O)Nc1ccc(Nc2ccnc(Nc3ccc(N4CCN(C)CC4)cc3)n2)cc1,15.2
5,COc1ccc(C(=O)c2sc(Nc3ccccc3)nc2N)cc1,14.6
6,COc1ccc(C(=O)c2sc(NC(C)C)nc2N)cc1OC,-11
7,Nc1nc(Nc2ccccc2F)sc1C(=O)c1ccccc1,-10.2
8,COc1ccc(Nc2nc(N)c([N+](=O)[O-])c(N3CCCC3)n2)cc1,-1.93
9,COc1cccc(C(=O)c2sc(NC(C)C)nc2N)c1,6.22
10,O=[N+]([O-])c1ccc2c(c1)-c1ccccc1C2=NO,7.51
11,Nc1nc(Nc2ccccc2)nc(NCCO)c1[N+](=O)[O-],16.5
12,O=C(c1ccc2c(c1)OCO2)N1CCN(c2ccccn2)CC1,13
13,CCc1cc(C(=O)c2ccc(OC)cc2)c(N)s1,15.9
14,COc1cc(OC)cc(C(=O)NNC(=O)c2ccccn2)c1,7.72
15,COc1cc(OC)c(C(=O)N2CCN(c3ccccn3)CC2)cc1OC,7.42
16,Cc1nc(Nc2ccccc2)sc1C(=O)c1ccccc1,1.1
17,CC(=O)[C@H]1CC[C@H]2[C@@H]3CC=C4C[C@@H](OS(=O)(=O)O)CC[C@]4(C)[C@H]3CC[C@]12C,-2.09
18,Oc1[nH]c2ccccc2c1C1=NCCCCC1,-3.84

row,SMILES,"activity change, negative = inhibition [%]"
1,Cc1ccc(-n2nc(C)c3c2C(Br)C(C)(C)CC3=O)nc1 (stereo not given),14.4
2,Cc1nn(-c2nccs2)c2c1C(=O)CC(C)(C)C2Br (stereo not given),16
3,O=C(O)c1ccc(/C=N\Nc2ccccn2)cc1,-6.4
4,Clc1cnc(N/N=C/c2ccncc2)c(Cl)c1,-11.8
5,CC1(C)Cc2c(ccc3ccccc23)C(=O)N1,-9.95
6,COc1ccc2oc(C(=O)NCCC(C)C)c(C)c2c1,13.2
7,CC(C)n1cnc2c(NCc3ccccc3)nc(NCc3ccccc3)nc21,20.6
8,Cc1nn(-c2nc3ccccc3[nH]2)c(=O)c2ccccc12,-5.25
9,O=C(Nc1csc(Cc2c(Cl)cccc2Cl)n1)NN1CCOCC1,-9.64
10,COc1ccc(Nc2nccc(-c3cccc(N)c3)n2)cc1,-4.84
11,CC(C)[C@H](CO)Nc1nc(NCc2ccc(S(N)(=O)=O)cc2)c2ncn(C(C)C)c2n1,0.978
12,Cc1[nH]nc2c1-c1nc3ccccc3nc1C(C)(C)C2,7.67
13,CC(C)(C)N=Cc1c(O)ccc2oc3c(c12)CCCC3,2.31
14,S=C(c1ccc(OCc2ccccc2)cc1)N1CCCC1,1.64
15,O=C(Cc1ccc(O)cc1)NCCNC(=S)NCc1ccccc1,19.9
16,COc1ccc2nc(C(F)(F)C(F)(F)F)c(C#N)c(N)c2c1,4.41
17,Nc1nc(Nc2cccc(Cl)c2)nc(NCCO)c1[N+](=O)[O-],16.8
